# Assay results as given in the supplement of paper PMC4954754.
# ± gives the uncertainty stated by the source.
# Tested on: HEK293T-Rex XBP1-RLuc
# Assay: XBP1-RLuc splicing reporter activation, triplicate, relative to 500 nM thapsigargin (% of thapsigargin); higher = stronger IRE1/XBP1s reporter activation
# Settings: 6.8 µM; 18 h; screen: confirmation
# Protocol: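 HEK293T-Rex cells stably expressing the ERSE-firefly luciferase (BiP promoter, ATF6-preferring) or XBP1-splicing Renilla luciferase (IRE1/XBP1s) reporter, 1536-well plates, compound at 6.8 µM for 18 hr at 37 °C; luminescence read […] and expressed as % activation = 100*(compound - median DMSO)/(median 500 nM thapsigargin - median DMSO). Primary screen was single-pass; confirmation screen in triplicate (mean ± SD).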
row,Structure (SMILES),XBP1-RLuc splicing reporter activation
1,COc1ccc(CCNC(=O)c2cccc(-c3ccc(N4CCOCC4)nc3)c2)cc1,1.79 ± 0.38
2,CN(C)c1ccc(/C=C/C(=O)NC(=O)c2ccccc2OC(=O)c2ccccc2)cc1,0.481 ± 0.46
3,CCCCNc1ncnc2c1cnn2-c1ccc(Cl)cc1,1.56 ± 1.6
4,Oc1ccc(-c2csc(-c3cccnc3)n2)cc1O,15.2 ± 0.9
5,COc1cn(-c2ccc(F)cc2)nc1C(=O)Nc1ccccc1SC,15.5 ± 1.8
6,O=C1N/C(=C/c2ccc(O)cc2)C(=O)N1Cc1ccc(Br)cc1,33.3 ± 4.9
7,COc1cccc(-c2cc(C(=O)Nc3cc(C)ccc3O)on2)c1,12.2 ± 1.9
8,O=C(NC(c1ccccc1)c1ccccc1)c1csc(-c2cnccn2)n1,19 ± 0.61
9,Oc1ccc(-c2cn3ccccc3n2)cc1O,20.8 ± 2
10,O=C(Nc1ccccc1O)c1ccc(C(=O)c2ccccc2)cc1,10.4 ± 0.77
11,Cc1ccccc1-c1cc(=O)c2cc(Cl)ccc2o1,8.38 ± 3.8
12,CCCNc1ccnc(N2CCc3ccccc3C2)n1,-1.35 ± 0.17
13,COc1ccccc1-c1cc(C(=O)Nc2cc(C)ccc2O)no1,7.78 ± 1.3
14,COc1cccc(C(=O)/C=C/Nc2cc(C)ccc2O)c1,10.2 ± 0.47
15,Cc1ccc2c(N)c(C(=O)c3ccc4c(c3)OCO4)sc2n1,5.3 ± 0.72
16,Cc1ccc(O)c(NC(=O)c2cc(C(C)C)on2)c1,12.7 ± 0.5
17,Cc1cc(C)c2nc3sc(C(=O)N4CCCCC4)c(N)c3cc2c1,1.34 ± 0.73
18,CC(C)CNC(=O)c1cc(-c2ccc(F)cc2)no1,4.97 ± 1.2
19,C/C(=N\NC(=O)c1n[nH]c2c1CCCC2)c1ccc2ccccc2c1,1.43 ± 0.96
20,Cc1nc(-c2coc3c(O)c(O)ccc3c2=O)cs1,7.82 ± 0.28

row,Structure (SMILES),XBP1-RLuc splicing reporter activation
1,Nc1ccccc1NC(=O)c1ccc(C(=O)Nc2ccccc2N)cc1,4.04 ± 0.55
2,CCOc1ccc(/C=C(\C#N)c2[nH]nc(N)c2C#N)cc1OCC,7.63 ± 1
3,O=C(CCc1ccccc1)Nc1ccc(Cl)cn1,0.292 ± 0.79
4,O=C1NC(=Nc2ccccc2)S/C1=C/c1ccc(O)c(O)c1,20.9 ± 2.1
5,O=C(N/N=C/c1cccc2ccccc12)c1ccc2c(c1)OCO2,5.9 ± 3.2
6,COc1ccc(C2C=C3Oc4ccccc4N=C3NN2)cc1 (stereo not given),4.19 ± 0.13
7,O=C(Nc1nc2c(s1)CCCC2)c1cccc2ccccc12,3.36 ± 1.8
8,CCOc1cccc(C(=O)Nc2ccc(Br)cn2)c1,2.81 ± 1.5
9,Cc1cccc2c1[nH]c1nc(N/N=C\c3c[nH]c4ccccc34)nnc12,21.8 ± 1.6
10,COc1ccc(/C=C/c2nc3cc([N+](=O)[O-])ccc3s2)cc1O,4.47 ± 0.66
11,Oc1ccc(/C=N/Nc2cccc(Cl)n2)c(O)c1,10.9 ± 0.95
12,O=C(NCCc1ccccc1)c1cc(-c2cccs2)on1,5.58 ± 1
13,CCCNC(=O)c1cc(-c2ccc(F)cc2)on1,4.12 ± 0.34
14,CCn1c(/C(C#N)=C/c2ccc(OC)cc2)nc2ccccc21,-0.629 ± 1.8
15,Nc1ccc2nc(-c3ccccn3)[nH]c2c1,18.7 ± 1.1
16,CCCCCCOc1ccc(/C(C)=N/NC2=NCCN2)cc1[N+](=O)[O-],15 ± 0.76
17,Cc1ccc(O)c(NC(=O)CN(C)S(=O)(=O)c2ccc(Cl)cc2)c1,15.1 ± 3.3
18,O=C(N/N=C/c1ccc(O)c(O)c1)c1cccc(Cl)c1,6.18 ± 0.63
19,N#C/C(=C\c1ccc(O)c(O)c1)C(=O)Nc1ccccc1,13.3 ± 0.68
20,N#C/C(=C/c1ccc(O)c(O)c1)c1nc2ccccc2s1,19.7 ± 0.5
